Where “and” joins values, the source holds several entries; their conditions need not be identical. Identical values can stand only once. In all, about 5,500 compounds went through this assay and about 2,000 (36%) were called active. About 18% were inconclusive and are not listed. Cut-off read from the data, not from the text of the source: active = normalized growth mostly below about 0.91 (no sharp cut-off); inconclusive = no clear call, values can overlap the other calls; inactive = mostly above about 0.92. The list shows a part of the results.
Assay: chemical genetic growth profiling, strain panel (AID 1159580);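 note: tested at 20 µM; growth read once vehicle control cultures reached saturation at 30 °C; 1 = growth at the plate median or of vehicle wells; lower values mean less growth of the strain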
Conditions: S. cerevisiae deletion strains, growth OD

Measured: normalized growth

O=C(O)c1cc2cc(F)ccc2[nH]1
inactive: locus YAL013W, strain DEP1, active compounds read low 1 | locus YAL021C, strain ccr4, active compounds read low 0.961 | locus YAL026C, strain drs2, active compounds read low 0.992 | locus YAL030W, strain snc1, active compounds read low 0.998 | locus YAL040C, strain CLN3, active compounds read low 0.969 | locus YBL061C, strain skt5, active compounds read low 0.99 | locus YBR009C, strain hhf1, active compounds read low 1.01 | locus YBR021W, strain FUR4, active compounds read low 0.99 | locus YBR023C, strain chs3, active compounds read low 0.996 | locus YBR171W, strain sec66, active compounds read low 0.97 | locus YBR229C, strain ROT2, active compounds read low 0.982 | locus YBR231C, strain swc5, active compounds read low 0.991 | locus YBR279W, strain paf1, active compounds read low 0.976 | locus YCL011C, strain gbp2, active compounds read low 0.975 | locus YCL016C, strain dcc1, active compounds read low 0.994 | locus YCL029C, strain bik1, active compounds read low 1.02 | locus YCL061C, strain MRC1 (second series), active compounds read low 0.99 | locus YCL061C, strain MRC1, active compounds read low 0.971 | locus YCL069W, strain vba3, active compounds read low 0.975 | locus YCR088W, strain abp1, active compounds read low 0.971 | locus YDL005C, strain med2, active compounds read low 0.97 | locus YDL035C, strain GPR1, active compounds read low 1.02 | locus YDL040C, strain nat1, active compounds read low 0.979 | locus YDL074C, strain BRE1, active compounds read low 1.03 | locus YDL101C, strain DUN1, active compounds read low 1.02 | locus YDL134C, strain PPH21, active compounds read low 1.01 | locus YDL185W, strain tfp1, active compounds read low 1.01 | locus YDL192W, strain arf1, active compounds read low 1.02 | locus YDR001C, strain nth1, active compounds read low 0.978 | locus YDR069C, strain doa4, active compounds read low 1 | locus YDR101C, strain arx1, active compounds read low 1.01 | locus YDR137W, strain rgp1, active compounds read low 0.968 | locus YDR150W, strain NUM1, active compounds read low 1.01 | locus YDR159W, strain sac3, active compounds read low 0.995 | locus YDR162C, strain NBP2, active compounds read low 1.02 | locus YDR195W, strain ref2 0.966 | locus YDR297W, strain sur2, active compounds read low 0.975 | locus YDR318W, strain mcm21, active compounds read low 1.02 | locus YDR334W, strain swr1, active compounds read low 0.945 | locus YDR335W, strain msn5, active compounds read low 0.99 | locus YDR388W, active compounds read low 1.01 | locus YDR392W, strain spt3, active compounds read low 0.933 | locus YDR502C, strain sam2, active compounds read low 1.02 | locus YEL003W, strain gim4, active compounds read low 0.978 | locus YEL037C, strain rad23, active compounds read low 0.981 | locus YEL061C, strain CIN8 (second series), active compounds read low 0.979 | locus YEL061C, strain CIN8, active compounds read low 1.01 | locus YER002W, strain NOP16, active compounds read low 0.966 | locus YER015W, strain faa2, active compounds read low 0.981 | locus YER016W, strain bim1, active compounds read low 0.994 | locus YER110C, active compounds read low 1.02 | locus YER111C, strain swi4, active compounds read low 1.01 | locus YER155C, strain BEM2 (second series), active compounds read low 0.993 | locus YER155C, strain BEM2, active compounds read low 1 | locus YER167W, strain BCK2, active compounds read low 1.01 | locus YFR010W, strain ubp6, active compounds read low 0.978 | locus YGL078C, strain dbp3, active compounds read low 1.01 | locus YGL086W, strain mad1, active compounds read low 1.02 | locus YGL167C, strain pmr1, active compounds read low 0.982 | locus YGL173C, strain kem1, active compounds read low 0.987 | locus YGL227W, strain vid30, active compounds read low 0.989 | locus YGL240W, strain doc1, active compounds read low 1.01 | locus YGL248W, strain PDE1, active compounds read low 1.01 | locus YGL253W, strain hxk2, active compounds read low 1 | locus YGR078C, strain PAC10, active compounds read low 0.984 | locus YGR135W, strain pre9, active compounds read low 1.02 | locus YGR229C, strain SMI1, active compounds read low 1.01 | locus YGR252W, strain gcn5, active compounds read low 1.03 | locus YHR013C, strain ard1, active compounds read low 0.99 | locus YHR027C, strain rpn1, active compounds read low 0.977 | locus YHR030C, strain SLT2, active compounds read low 1.01 and 1.02 | locus YHR079C, strain IRE1 (second series), active compounds read low 1.02 | locus YHR079C, strain IRE1, active compounds read low 0.988 | locus YHR094C, strain hxt1, active compounds read low 1.02 | locus YHR129C, strain ARP1, active compounds read low 1 | locus YHR142W, strain chs7, active compounds read low 0.949 | locus YHR200W, strain rpn10, active compounds read low 1.03 | locus YIL066C, strain RNR3, active compounds read low 1.01 | locus YIL073C, strain SPO22, active compounds read low 1.09 | locus YIL125W, strain kgd1, active compounds read low 1.01 | locus YIR030C, strain dcg1, active compounds read low 1.02 | locus YJL092W, strain hpr5, active compounds read low 0.968 | locus YJL095W, strain BCK1 (second series), active compounds read low 0.987 | locus YJL095W, strain BCK1, active compounds read low 1.01 and 0.997 | locus YJL115W, strain asf1, active compounds read low 0.962 | locus YJL129C, strain trk1, active compounds read low 0.979 | locus YJL134W, strain LCB3, active compounds read low 1.01 | locus YJL154C, strain vps35, active compounds read low 0.967 | locus YJL164C, strain tpk1, active compounds read low 0.972 | locus YJL166W, strain qcr8, active compounds read low 1 | locus YJL168C, strain set2, active compounds read low 1.02 | locus YJL187C, strain SWE1 (second series), active compounds read low 1.01 | locus YJL187C, strain SWE1, active compounds read low 0.981 | locus YJR043C, strain POL32, active compounds read low 1.01 | locus YJR066W, strain TOR1, active compounds read low 0.93

From PubChem BioAssay AID1159580 (chemical genetic matrix, 2015)
